Reference: PubChem BioAssay (Tox21)
Inconclusive results are not listed. The source made the active and inactive calls. Unless noted, the call rests on the fitted dose curve; in most records, active means well fitted curve in the direction sought with a large enough effect in the repeat runs; inconclusive means weak or mixed curves; inactive means no such curve, though single readings can be large; an effect the other way counts as inactive or inconclusive.

Tests used:
[1] = qHTS assay to identify small molecule agonists of the estrogen receptor alpha (ER-alpha) signaling pathway in the presence of an antagonist - cell viability counter screen (AID 1259386);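 further: series mostly up to about 92 µM; cells exposed to compounds for 22 h at 37 °C before the viability read; nearly all actives have a fitted effect of over 30% in size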
Method in brief: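 ICI-182,780 at 10.0nM final accompanies the compound titration (15 concentrations, 22hr, 37C) on VM7Luc4E2 cells. The CellTiter-Fluor fluorescence readout runs in the same wells as the luciferase assay.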

[2] = qHTS assay to identify small molecule antagonists of the TGF-beta/Smad signaling pathway - cell viability counter screen (AID 1346824); further: nearly all actives have a fitted effect of over 50% in size
Method in brief: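 SBE-bla HEK 293T cells, incubated overnight, then compound plus 0.25 ng/mL TGF-beta1 (stock added) for 5 hr at 37 C. Viability was read in the same wells by CellTiter-Glo luminescence after 30 min at room temperature.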

[3] = qHTS assay to identify small molecule agonists of the TGF-beta/Smad signaling pathway - cell viability counter screen (AID 1346829); further: top concentration of the series differs between compounds; nearly all actives have a fitted effect of over 45% in size
Method in brief: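 CellTiter-Glo luminescence readout; SBE-bla HEK 293T cells, overnight plating, compound 5 hr at 37 C/5% CO2, then bla substrate 2 hr RT, then CellTiter-Glo 30 min RT.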

[4] = qHTS assay to identify small molecule agonists of the TGF-beta/Smad signaling pathway (AID 1346859; active means well fitted activation curve with a large enough effect in the signal ratio in the repeat runs, not every such curve was filed as active; the % refers to the signal ratio; further: series mostly up to about 77 µM)
Method in brief: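 Each well held 4,000 SBE-bla HEK 293T cells incubated overnight before compound addition; 5 hr later the cleavable FRET substrate went on for 2 hr at room temperature, and fluorescence was read at two emissions.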

[5] = biological target: Thyrotropin-releasing hormone receptor (Homo sapiens) (UniProt P34981); assay: qHTS assay to identify small molecule antagonists of the thyrotropin-releasing hormone receptor (TRHR) signaling pathway (AID 1346877; active means well fitted inhibition curve with a large enough effect in the repeat runs, not every such curve was filed as active; further: series mostly up to about 51 µM)
Thyrotropin-releasing hormone receptor (Homo sapiens), sequence (P34981 whole entry, looked up): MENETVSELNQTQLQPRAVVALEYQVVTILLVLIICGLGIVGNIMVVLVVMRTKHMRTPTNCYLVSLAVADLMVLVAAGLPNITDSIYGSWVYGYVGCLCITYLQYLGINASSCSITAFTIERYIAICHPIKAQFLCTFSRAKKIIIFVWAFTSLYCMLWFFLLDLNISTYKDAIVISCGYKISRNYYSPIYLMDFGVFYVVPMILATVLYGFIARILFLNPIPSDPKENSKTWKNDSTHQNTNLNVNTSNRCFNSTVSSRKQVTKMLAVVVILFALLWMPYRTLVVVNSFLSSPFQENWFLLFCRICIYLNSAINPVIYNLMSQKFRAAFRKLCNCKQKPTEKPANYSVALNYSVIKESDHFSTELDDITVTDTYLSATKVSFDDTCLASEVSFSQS
Method in brief: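 Screening used HEK293 cells engineered with TRHR, with a brief 5 min room-temperature compound exposure preceding addition of TRH to 1 nM. The read-out was kinetic calcium-dye fluorescence, concentration-response from 15 doses in triplicate.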

[6] = biological target: Thyrotropin-releasing hormone receptor (Homo sapiens) (UniProt P34981); assay: qHTS assay to identify small molecule agonists of the thyrotropin-releasing hormone receptor (TRHR) signaling pathway (AID 1346891; calls by dose curve; further: series mostly up to about 58 µM)
Method in brief: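 Screening of agonists relied on calcium signalling in HEK293 cells expressing human TRHR: dye loading 2 h at 37 °C preceded compound addition and a 3-min fluorescence time course.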

[7] = Human pregnane X receptor (PXR) small molecule agonists, qHTS cell viability counter screen (AID 1346977); further: nearly all actives have a fitted effect of over 50% in size; further: potency means the concentration at half of the fitted maximal effect
Method in brief: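 Tox21 qHTS format; PXR-Luc HepG2, 2,000/well, charcoal-stripped FBS 5%. Cpd exposure 24hr. Read: CellTiter-Fluor fluorescence, multiplexed with luciferase.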

[8] = Caspase-3/7 induction in HepG2 cells by small molecules, qHTS assay (AID 1346978); further: nearly all actives have a fitted effect of over 15% in size
Method in brief: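 Wild-type HepG2 cells, 2,000/well, settled 5 hr at 37 C and 5% CO2, then compound-treated for 17 hr; caspase-3/7 activity read by luminescent Caspase-Glo 3/7 after 30 min at room temperature.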

[9] = Caspase-3/7 induction in CHO-K1 cells by small molecules, qHTS cell viability counter screen (AID 1346979); further: nearly all actives have a fitted effect of over 35% in size; further: potency means the concentration at half of the fitted maximal effect
Method in brief: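 CellTiter-Fluor viability check, qHTS format: wild-type CHO-K1, 16hr compound treatment, 1hr reagent incubation, fluorescence read.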

[10] = Caspase-3/7 induction in CHO-K1 cells by small molecules, qHTS assay (AID 1346980); further: nearly all actives have a fitted effect of over 15% in size
Method in brief: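 Wild-type CHO-K1 cells exposed to compounds for 17hr at 37 C, 5% CO2. Caspase-3/7 activity then measured by Caspase-Glo 3/7 luminescence after 30min at room temperature.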

[11] = Caspase-3/7 induction in HepG2 cells by small molecules, qHTS cell viability counter screen (AID 1346981); further: nearly all actives have a fitted effect of over 30% in size; further: potency means the concentration at half of the fitted maximal effect
Method in brief: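 Multiplexed with the caspase-3/7 assay: HepG2 cells, 16 hr compound treatment, CellTiter-Fluor viability detection by fluorescence.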

[12] = biological target: Progesterone receptor (Homo sapiens) (UniProt P06401); assay: qHTS assay to identify small molecule agonists of the progesterone receptor (PR) signaling pathway (AID 1346784; calls by dose curve; further: nearly all actives have a fitted effect of over 30% in size)
Progesterone receptor (Homo sapiens), sequence (P06401 whole entry, looked up): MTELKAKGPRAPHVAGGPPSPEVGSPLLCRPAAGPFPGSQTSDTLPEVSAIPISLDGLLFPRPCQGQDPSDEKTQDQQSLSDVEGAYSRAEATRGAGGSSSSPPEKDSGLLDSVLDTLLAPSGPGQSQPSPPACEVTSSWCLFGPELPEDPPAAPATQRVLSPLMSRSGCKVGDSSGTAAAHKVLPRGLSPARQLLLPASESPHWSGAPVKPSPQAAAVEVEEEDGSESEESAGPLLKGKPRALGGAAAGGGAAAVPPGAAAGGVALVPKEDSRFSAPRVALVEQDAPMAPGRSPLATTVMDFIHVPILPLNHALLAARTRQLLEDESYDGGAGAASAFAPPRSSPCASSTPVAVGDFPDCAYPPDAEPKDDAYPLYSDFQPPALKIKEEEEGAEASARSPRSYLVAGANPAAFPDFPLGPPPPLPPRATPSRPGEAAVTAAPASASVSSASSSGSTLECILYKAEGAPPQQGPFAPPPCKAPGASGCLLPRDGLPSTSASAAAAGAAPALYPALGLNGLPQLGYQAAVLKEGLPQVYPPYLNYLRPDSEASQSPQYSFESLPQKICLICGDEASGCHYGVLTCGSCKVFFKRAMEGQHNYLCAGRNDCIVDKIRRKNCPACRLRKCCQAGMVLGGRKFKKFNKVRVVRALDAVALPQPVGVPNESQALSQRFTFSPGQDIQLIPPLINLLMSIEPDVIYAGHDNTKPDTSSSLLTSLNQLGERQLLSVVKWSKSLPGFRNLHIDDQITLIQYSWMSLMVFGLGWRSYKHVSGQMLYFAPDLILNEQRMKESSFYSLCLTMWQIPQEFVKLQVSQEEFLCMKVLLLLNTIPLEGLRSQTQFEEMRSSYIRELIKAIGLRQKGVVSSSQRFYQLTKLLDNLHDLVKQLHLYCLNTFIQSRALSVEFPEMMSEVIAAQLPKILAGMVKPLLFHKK
Method in brief: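 Compounds were tested for PR agonism in HEK 293T cells bearing a beta-lactamase gene under UAS control. Treatment lasted 16 hr at 37C; signal came from fluorescence of a FRET substrate.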

[13] = biological target: Progesterone receptor (Homo sapiens) (UniProt P06401); assay: qHTS assay to identify small molecule antagonists of the progesterone receptor (PR) signaling pathway (AID 1346795; active means well fitted inhibition curve with a large enough effect in the signal ratio in the repeat runs, not every such curve was filed as active; the % refers to the signal ratio; further: potency means the concentration at half of the fitted maximal effect)
Method in brief: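 In HEK293T cells bearing the PR-UAS-bla reporter, compound effects on promegestone-driven (1 nM) beta-lactamase expression are assessed after 16 hr using a fluorescent FRET substrate incubated 2 hr at room temperature.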

[14] = biological target: Nuclear receptor subfamily 1 group I member 2 (Homo sapiens) (UniProt O75469); assay: Human pregnane X receptor (PXR) small molecule agonists, qHTS assay (AID 1346982); further: nearly all actives have a fitted effect of over 35% in size; further: potency means the concentration at half of the fitted maximal effect
Nuclear receptor subfamily 1 group I member 2 (Homo sapiens), sequence (O75469 whole entry, looked up): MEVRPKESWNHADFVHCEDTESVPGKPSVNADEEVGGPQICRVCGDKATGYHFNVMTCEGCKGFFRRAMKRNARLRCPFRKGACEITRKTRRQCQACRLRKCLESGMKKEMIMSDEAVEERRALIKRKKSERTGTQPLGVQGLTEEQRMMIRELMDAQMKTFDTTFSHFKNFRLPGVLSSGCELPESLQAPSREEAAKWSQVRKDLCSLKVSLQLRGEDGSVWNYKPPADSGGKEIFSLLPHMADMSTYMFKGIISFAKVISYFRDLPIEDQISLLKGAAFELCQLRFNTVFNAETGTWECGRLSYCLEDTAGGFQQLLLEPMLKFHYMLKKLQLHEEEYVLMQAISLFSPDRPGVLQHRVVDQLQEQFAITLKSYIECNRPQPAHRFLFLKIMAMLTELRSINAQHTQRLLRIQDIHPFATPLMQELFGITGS
Method in brief: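 We seeded PXR-Luc HepG2 cells in assay medium containing 5% charcoal-stripped FBS, added compounds 5 hr later, incubated 24 hr, and read luminescence with ONE-Glo reagent.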

[15] = biological target: Cytochrome P450 2D6 (Homo sapiens) (UniProt P10635); assay: Cytochrome P450 Family 2 Subfamily D Member 6 (CYP2D6) small molecule antagonists: luciferase reporter qHTS assay (AID 1671196); further: nearly all actives have a fitted effect of over 50% in size; further: potency means the concentration at half of the fitted maximal effect
Cytochrome P450 2D6 (Homo sapiens), sequence (P10635 whole entry, looked up): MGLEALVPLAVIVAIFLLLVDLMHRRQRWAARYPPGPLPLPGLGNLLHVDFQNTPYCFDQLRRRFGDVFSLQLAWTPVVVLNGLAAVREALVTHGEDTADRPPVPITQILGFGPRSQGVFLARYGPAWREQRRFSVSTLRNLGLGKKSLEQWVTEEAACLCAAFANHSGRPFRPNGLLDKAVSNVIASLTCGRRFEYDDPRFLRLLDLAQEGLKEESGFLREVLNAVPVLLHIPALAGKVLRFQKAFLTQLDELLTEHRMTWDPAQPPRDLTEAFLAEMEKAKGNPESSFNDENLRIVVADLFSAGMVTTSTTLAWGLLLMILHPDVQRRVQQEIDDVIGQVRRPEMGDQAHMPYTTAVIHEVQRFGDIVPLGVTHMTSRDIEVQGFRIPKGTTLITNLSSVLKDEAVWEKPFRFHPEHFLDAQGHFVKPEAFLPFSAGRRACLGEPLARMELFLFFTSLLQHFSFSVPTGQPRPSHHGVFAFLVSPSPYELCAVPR
Method in brief: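 Luminescence (RLU), read 20 min after detection reagent, indicated CYP2D6 conversion of proluciferin to luciferin during a 1 h NADPH-dependent reaction at room temperature.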

[16] = qHTS assay to identify small molecule agonists of the progesterone receptor (PR) signaling pathway - cell viability counter screen (AID 1346799; calls by dose curve; further: nearly all actives have a fitted effect of over 45% in size; further: potency means the concentration at half of the fitted maximal effect)
Method in brief: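 Here, 3,000 PR-UAS-bla HEK293T cells per well were treated with compounds for 16 hr after a 6 hr preincubation at 37C and 5% CO2; cell viability is the CellTiter-Glo luminescence signal.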

[17] = qHTS assay to identify small molecule antagonists of the progesterone receptor (PR) signaling pathway - cell viability counter screen (AID 1346798); further: nearly all actives have a fitted effect of over 50% in size; further: potency means the concentration at half of the fitted maximal effect
Method in brief: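 Following a 4 hr attachment, PR-UAS-bla HEK293T cells in charcoal-stripped FBS medium were exposed to compounds with R5020 for 16 hr; CellTiter-Glo was added and luminescence read after 30 min at room temperature.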

[18] = biological target: Nuclear receptor subfamily 1 group I member 2 (Rattus norvegicus) (UniProt Q9R1A7); assay: Rat pregnane X receptor (rPXR) activation by small molecules, qHTS assay (AID 1346983); conditions: rPXR luciferase reporter cells, One-Glo luminescence, 24 h; max activation: hits give high values; further: potency means the concentration at half of the fitted maximal effect; nearly all actives have a fitted effect of over 20% in size
Nuclear receptor subfamily 1 group I member 2 (Rattus norvegicus), sequence (Q9R1A7 whole entry, looked up): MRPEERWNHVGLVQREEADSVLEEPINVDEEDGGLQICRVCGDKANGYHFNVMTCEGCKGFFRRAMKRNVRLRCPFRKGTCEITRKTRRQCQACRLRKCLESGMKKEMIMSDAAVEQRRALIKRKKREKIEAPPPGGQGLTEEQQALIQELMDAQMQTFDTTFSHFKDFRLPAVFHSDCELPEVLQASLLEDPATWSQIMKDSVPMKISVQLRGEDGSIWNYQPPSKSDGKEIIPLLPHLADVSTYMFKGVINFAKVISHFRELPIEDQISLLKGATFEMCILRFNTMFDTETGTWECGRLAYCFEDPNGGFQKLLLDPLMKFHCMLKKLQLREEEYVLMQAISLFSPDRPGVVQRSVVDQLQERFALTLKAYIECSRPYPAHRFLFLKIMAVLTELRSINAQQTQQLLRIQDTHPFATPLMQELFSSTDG
Method in brief: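 Cell-based rPXR activation assay: rPXR cells, 2,000 per well, rested 5hr at 37 C, then exposed to compounds in DMSO for 24 hr at 37 C. Luciferase activity read by One-Glo luminescence after 30 min at room temperature.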

[19] = biological target: Nuclear receptor subfamily 1 group I member 2 (Homo sapiens) (UniProt O75469); assay: CYP3A4 induction through human pregnane X receptor (PXR) by small molecules, qHTS assay (AID 1346984); further: nearly all actives have a fitted effect of over 40% in size; further: potency means the concentration at half of the fitted maximal effect
Method in brief: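 qHTS, concentration-response format: HepG2 DPX-2 line, PXR/CYP3A4-luc. Exposure 24 h, 37C. Substrate Luciferin-IPA 3uM final, 3 h. Detection One-Glo, 30 min RT.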

[20] = biological target: Nuclear receptor subfamily 1 group I member 2 (Homo sapiens) (UniProt O75469); assay: Human pregnane X receptor (PXR) activation by small molecules, qHTS assay (AID 1346985); further: nearly all actives have a fitted effect of over 40% in size
Method in brief: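 DPX-2 cells (HepG2 co-transfected with a PXR response element and a CYP3A4-promoter luciferase construct) were seeded at 2,000 per well, rested 5 hr at 37C, then exposed to DMSO-dissolved compounds for 24 hr. Activation was read as luciferase luminescence.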

Measured: Potency

CC(Cl)C(Cl)Cl (configuration not stated)
inactive: [1] | [2] | [3] | [4] | [5] | [6] | [7] | [8] | [9] | [10] | [11]

NC(=O)Cn1c(=O)cc(CCN2CCN(c3nccc4sccc34)CC2)c2ccc(F)cc21
inactive: [12] | [13] | [2] | [3] | [6] | [8] | [10] | [14]
active: [15] 35.6 µM

CC[C@H](NC(=O)c1cc(F)ccc1NS(=O)(=O)c1cccc2cccnc12)c1ccccc1
active: [9] 46 µM
inactive: [1] | [16] | [2] | [3] | [4] | [5] | [6] | [7] | [8] | [10]

CCCCCCCCCCCC[N+](C)(C)CCCS(=O)(=O)[O-]
not listed: [1] | [16] | [18] | [19] | [20]
inactive: all other assays above

CC(=O)[C@H]1CC[C@H]2[C@@H]3C[C@H](C)C4=CC(=O)CC[C@]4(C)[C@H]3[C@@H](O)C[C@]12C
active: [14] 13.3 µM | [18] 2.51 µM
not listed: [4] | [5] | [9] | [12] | [13] | [16] | [17]
inactive: all other assays above

CCC(=O)OC/C=C/c1ccccc1
not listed: [1] | [5] | [6] | [18] | [19] | [20]
inactive: all other assays above

Cc1occc1C(=O)Nc1ccc(C(=O)N2CCC(F)(F)/C(=C\C(=O)N3CCC(N4CCCCC4)CC3)c3ccccc32)cc1
inactive: [12] | [13] | [2] | [3] | [5] | [6] | [8] | [9] | [10]
active: [7] 17 µM | [14] 19.1 µM | [15] 2.79 µM

CN(C)C(=O)Nc1ccc(Oc2ccc(Cl)cc2)cc1
active: [13] 34.4 µM | [9] 54.5 µM
inactive: [12] | [2] | [3] | [4] | [5] | [6] | [7] | [8] | [10]

O=C(CCC1CCN(Cc2ccccc2)CC1)c1ccc2c(c1)NCCCC2
active: [15] 8.71 µM
inactive: [12] | [17] | [2] | [3] | [4] | [5] | [6] | [8] | [10] | [11]

CNCCCC1c2ccccc2C=Cc2ccccc21
inactive: [12] | [2] | [3] | [5] | [6] | [10]
active: [17] 21.1 µM | [16] 10.6 µM | [7] 29.8 µM | [9] 26.6 µM | [19] 3.55 µM | [15] 4.9 µM

CC1=C(/C=C/C(C)=C\C=C\C(C)=C\C(=O)O)C(C)(C)CCC1
inactive: [17] | [2] | [5] | [6] | [8] | [10]
active: [14] 54.5 µM

Cc1cc2nc3ccc(=[N+](C)C)cc-3sc2cc1N
active: [7] 13.3 µM | [9] 1.88 µM | [11] 23.7 µM | [15] 5.49 µM
inactive: [16] | [2] | [3] | [4] | [8] | [10] | [14]
